Tests used:
[1] = tested on: Vero E6 infected with SARS-CoV-2; test: morphology score (similarity to uninfected cells); higher = more like uninfected cells; details: 24 h
[2] = tested on: Vero E6 infected with SARS-CoV-2; test: SARS-CoV-2 infection rate relative to infected DMSO; higher = more infection, active = 60 or less; details: 24 h

Compound | morphology score [1] | SARS-CoV-2 infection rate [2]
OC[C@@H](O)[C@@H](O[C@@H]1O[C@H](CO)[C@H](O)[C@H](O)[C@H]1O)[C@H](O)[C@@H](O)CO (10 µM) | -0.0894 | 111% (inactive)
Cc1ncc([N+](=O)[O-])n1CCO [metronidazole] (10 µM) | -0.0912 | 118% (inactive)
O=C(O)c1ccc(S(=O)(=O)N(Cc2ccc(OC(F)(F)F)cc2)c2ncc(C(F)(F)F)cc2Cl)cc1 (10 µM) | 0.114 | 102% (inactive)
COc1cccc(-n2nc(C(=O)O)cc2-c2ccc(C3CCCCC3)c(Cl)c2)c1 (10 µM) | 0.0895 | 102% (inactive)
Cc1ncc([N+](=O)[O-])n1CC(C)O (stereo not drawn) [secnidazole] (10 µM) | 0.17 | 99% (inactive)
CCCCCCCCCCCCCCCCO [1-hexadecanol] (10 µM) | -0.278 | 110% (inactive)
Cc1ccc(NC2=NCCN2)c(Cl)c1 [tolonidine] (10 µM) | -0.0217 | 98.5% (inactive)
CN1C(C)(C)CCCC1(C)C [pempidine] (10 µM) | 0.0949 | 96% (inactive)
Fc1ccc(C(OCCN2CCN(CCCc3ccccc3)CC2)c2ccc(F)cc2)cc1 [vanoxerine] (0.833333 µM) | 0.275 | 86% (inactive)
CC(=O)[C@H]1CC[C@H]2[C@@H]3CC[C@H]4C[C@H](O)CC[C@]4(C)[C@H]3C(=O)C[C@]12C [alfaxalone] (10 µM) | -0.0143 | 112% (inactive)
Cc1cc2sc(NC(=O)Cc3ccccc3)nc2cc1Cl (10 µM) | 0.407 | 76.5% (inactive)
O=C(O)C1=CCCN(CCON=C(c2ccccc2)c2ccccc2)C1 (10 µM) | 0.0245 | 95% (inactive)
CC(C)(C)N1CCC(c2ccccc2)(c2ccccc2)CC1 [budipine] (10 µM) | 0.395 | 76.5% (inactive)
C[C@H](NC(=O)CNC(=O)c1cccc(Cl)c1)c1ccccc1 (10 µM) | 0.0656 | 102% (inactive)
O=S(=O)(O)c1cc(O)ccc1O [etamsylate] (10 µM) | 0.0853 | 94.5% (inactive)
O=C1c2ccccc2C(Cc2ccncc2)(Cc2ccncc2)c2ccccc21 (10 µM) | -0.0398 | 98% (inactive)
N[C@@H](Cn1ccc(=O)n(Cc2ccccc2C(=O)O)c1=O)C(=O)O (10 µM) | 0.28 | 79% (inactive)
Cc1cc2ncc(C(=O)NCC(C)(C)NCC(=O)N3CCC[C@H]3C#N)cn2n1 [anagliptin] (10 µM) | -0.112 | 110% (inactive)
COc1cc(-c2ncn(/C=C\C(=O)OC(C)C)n2)cc(C(F)(F)F)c1 (10 µM) | -0.358 | 114% (inactive)
C[C@H]1[C@H](C)CC[C@]2(C(=O)O)CC[C@]3(C)C(=CC[C@@H]4[C@@]5(C)C[C@@H](O)[C@H](O)[C@@](C)(CO)[C@@H]5CC[C@]43C)[C@H]12 [asiatic-acid] (10 µM) | -0.135 | 108% (inactive)
CN(C)CCCOc1nn(Cc2ccccc2)c2ccccc12 [benzydamine] (10 µM) | 0.4 | 70.5% (inactive)
C#CCC(Cc1cnc2nc(N)nc(N)c2n1)c1ccc(C(=O)N[C@@H](CCC(=O)O)C(=O)O)cc1 (stereo partly drawn) [pralatrexate] (10 µM) | 0.042 | 104% (inactive)
CNCC(O)c1ccc(O)c(O)c1 (racemic) [DL-Adrenaline] (10 µM) | 0.188 | 109% (inactive)
C=C1/C(=C\C=C2/CCC[C@]3(C)[C@@H]([C@H](C)/C=C/C=C/C(O)(CC)CC)CC[C@@H]23)C[C@@H](O)C[C@@H]1O [seocalcitol] (10 µM) | -0.0779 | 110% (inactive)
Cn1cc([S+](C)[O-])c(=O)c2ccc(F)cc21 (stereo not drawn) [flosequinan] (10 µM) | 0.195 | 96.5% (inactive)
COc1ccc(-c2nc3cc(C4=NNC(=O)CC4C)ccc3[nH]2)cc1 (stereo not drawn) [pimobendan] (10 µM) | 0.129 | 94% (inactive)
O=C1N(c2ccccc2)c2ccccc2C1(Cc1ccncc1)Cc1ccncc1 [linopirdine] (10 µM) | 0.249 | 91% (inactive)
CC(C)(C)c1cc(C=C(C#N)C#N)cc(C(C)(C)C)c1O [tyrphostin-A9] (0.833333 µM) | 0.116 | 80.5% (inactive)
Cc1sc2c(c1C)C(c1ccc(Cl)cc1)=N[C@@H](CC(=O)Nc1ccc(O)cc1)c1nnc(C)n1-2 (10 µM) | -0.169 | 114% (inactive)

From the supplement of paper PMC13380429
